MCF10A rerep = A quantitative high throughput screen for small molecules that induce DNA re-replication in MCF 10a normal breast cells; MCF 10A DNA re-replication, Hoechst nuclear intensity, 48 h; Potency, µM (doses to about 46.1 µM), for inactives: at the highest dose activity, positive = re-replication, actives largely listed as activators; hit rate 2.9% among 350,000; also: % of control where 0% means no effect; nearly all actives have a fitted effect of over 50% in size
HT1080-NT tox = qHTS for induction of synthetic lethality in tumor cells producing 2HG: qHTS for the HT-1080-NT fibrosarcoma cell line. HT-1080-NT fibrosarcoma viability, CellTiter-Glo ATP luminescence, 48 h. Potency, µM (series often up to 46.1 µM), for the others: top-dose activity, negative = less viability, hits mostly cytotoxic. hit rate 1.6% among 360,000;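 also: NT is the 2HG producing partner of a matched IDH1 knockdown line; 0% = DMSO-treated cells and -100% = media-only wells without cells; nearly all actives have a fitted effect of over 55% in size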
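Compounds were tested in concentration-response format on HT-1080-NT cells for 48 hours at 37 degrees C. Cell viability came from CellTiter-Glo luminescence; curves were classified by r2, response magnitude and activity.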
KB-3-1 tox = qHTS assay for MDR1-selective chemotherapeutics: Primary screen using the parental adenocarcinoma cell KB-3-1. Potency, µM (highest dose often 46.1 µM), actives largely listed as cytotoxic. hit rate 1.4% among 400,000. KB-3-1 viability, CellTiter-Glo ATP luminescence, 72 h. AID 1347075, 2019; also: % is scaled to controls: 0 for no effect and ±100 for the full control effect; nearly all actives have a fitted effect of over 60% in size
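Luminescent ATP read-out (CellTiter-Glo) measures survival of drug-naive KB-3-1 cells after 72 h compound exposure at 37 °C. Titration series was screened from lowest to highest concentration, with DMSO vehicle plates as background controls.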
SW480 rereplic = A quantitative high throughput screen for small molecules that induce DNA re-replication in SW480 colon adenocarcinoma cells; hit rate 1.8% among 340,000; Potency, µM (series often up to 46.1 µM), without a hit: at the top dose re-replication activation, usual class: activators; SW480 DNA re-replication, Hoechst DNA content imaging, 48 h; also: % of control where 0% means no effect; nearly all actives have a fitted effect of over 55% in size
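Hoechst fluorescence of nuclei (405 nm excitation, 500-530 nm emission) measured by plate-scanning imager after 48 hr compound exposure at 37 C; re-replication scored as increased number of nuclei with elevated intensity.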
HT1080 IDH1KD tx = qHTS for induction of synthetic lethality in tumor cells producing 2HG: qHTS for the HT-1080-IDH1KD cell line; Potency, µM (titrated, usually from 46.1 µM), inactives show at the highest dose activity, negative = toxicity, hits mostly cytotoxic; hit rate 2% among 360,000; HT-1080 IDH1 knockdown viability, ATP luminescence, 48 h;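 also: 0% = DMSO wells and -100% = cell-free medium wells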
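In this qHTS, HT-1080 cells depleted of IDH1 are exposed for 48 h at 37 °C to compound titrations. Toxicity is scored from CellTiter-Glo luminescence, with DMSO as full viability and medium alone as none.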
KB-V1 cytotox = qHTS assay for MDR1-selective chemotherapeutics: Primary screen using the drug-selected MDR subline cells KB-V1; Potency, µM (series often up to 46.1 µM), hits mostly cytotoxic; AID 1347076, 2019; hit rate 3.4% among 400,000; KB-V1 MDR cells viability, CellTiter-Glo, 72 h; also: % is scaled to controls: 0 for no effect and ±100 for the full control effect; nearly all actives have a fitted effect of over 60% in size
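In this primary screen, KB-V1 cells overexpressing P-gp are incubated with library compounds (lowest to highest concentration) for 72 h at 37 degrees C before a luminescent ATP viability read.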
Active calls of the source: *; i = inactive; ? = inconclusive; . = no result given; [ ] = another dose, or the depositor's remark. In the library only some 7.9% were active in any assay of this set; here they are far more common. Calls follow the shape of the dose curve; as a rule, active = well fitted curve in the direction sought with a large enough effect; inconclusive = small, poorly fitted or top-dose-only effect, or another doubt; inactive = no such curve, though single readings can be large; an effect the other way counts as inactive or inconclusive. Potency is read from the fitted curve at half-maximal effect.

SMILES	MCF10A rerep	HT1080-NT tox	KB-3-1 tox	SW480 rereplic	HT1080 IDH1KD tx	KB-V1 cytotox
O=C(Nc1ccccc1N1CCOCC1)c1ccc2ccccc2c1	7%	0%	i	26%	1%	i
Nc1nc(SCC(=O)Nc2cccc(C(F)(F)F)c2)n[nH]1	.	.	i	.	.	i
O=C(/C(=N/N=C/c1ccc(O)c(O)c1O)c1ccccc1)c1ccccc1	?	-16%	?	?	?	?
CCCCc1cc(=O)oc2cc(C)cc(OCC(=O)N3C[C@H]4C[C@@H](C3)c3cccc(=O)n3C4)c12	?	5%	?	1.8µM*	-4%	i
CCCn1c(=N)c(C(=O)NC2CCCCC2)cc2c(=O)n3cc(C)ccc3nc21	.	.	i	.	.	i
Cc1cccc(NC(=O)c2cc(-c3ccccn3)nc3ccccc23)c1C	?	?	?	16%	-21%	10µM*
CSc1ccc(C(O)c2ncc(-c3cccc(F)c3)[nH]2)cc1 (centres undefined)	.	4%	i	.	-13%	i
CCOC(=O)C1(C)C=C(Nc2ccc(C(N)=O)cc2)C(=O)N1c1ccccc1 (centres undefined)	.	.	i	.	.	i
Cc1occc1-c1nnc(-c2cc([N+](=O)[O-])cc([N+](=O)[O-])c2)o1	0%	-8%	i	13µM*	0%	i
CCOC(=O)C1(Cc2ccccc2C(F)(F)F)CCN(C2CCN(C(C)C)CC2)CC1	18µM*	?	i	-2%	15µM*	?
NC(Cc1ccc(C(F)(F)F)cc1)c1csc(Nc2cc(NCc3ccco3)ncn2)n1 (centres undefined)	.	23µM*	i	.	16µM*	i
CCc1c(C)c2cc3c(c(C)c2oc1=O)OCN(CCc1ccccc1F)C3	.	.	i	.	.	i
Cc1cccc(NC(=S)N2CCn3cccc3C2c2cccnc2)c1 (centres undefined)	-1%	6%	i	-6%	4%	16µM*
Cc1cccc(C(=O)N2CCC(=O)N(C(COCc3cccc(C(F)(F)F)c3)Cc3ccccc3)CC2)c1 (centres undefined)	?	?	i	?	-28%	?
COC(=O)c1c(NC(=O)C(C)(C)C)sc2c1C(C(=O)OC)CC2 (centres undefined)	20%	4%	?	-3%[9.22 µM]	-2%	21µM*
CC(C)OCCCNc1ncnc2c1[nH]c1ccccc12	-5%	?	7.3µM*	0%	?	?
O=C(CSc1nncn1-c1ccccc1F)NC1CCCCC1	-2%	-2%	i	-3%	3%	21µM*
CCOc1ccc(-c2cc3c(=O)n(Cc4nc(-c5ccc(OC(C)C)cc5)oc4C)ccn3n2)cc1Cl	.	.	i	.	.	i
COc1ccc(-n2c(C)cc(-c3cn4cccc(C)c4n3)c2C)cc1	?	-9%	i	-181%	-2%	i
Cn1c(C(=O)OCC(=O)NCc2ccco2)cc2sccc21	23%	-23%	i	?	?	i
Cc1ccc(/C=N/Nc2nc(C(C)(C)C)cs2)o1	9.2µM*	4%	i	-56%	-1%	i
CN(C)S(=O)(=O)c1ccc2c(c1)N(CC(=O)NCc1ccc(F)cc1)C(=O)CS2	.	.	i	.	.	i
